Test system: Plasmodium falciparum NF54 gametocytes
Test: viability index relative to DMSO control (fraction); higher = less gametocyte killing
Conditions: 12.5 µM, incubation time: 72 h
Outline: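 Each stage (I–V) of P. falciparum NF54 gametocytes was incubated with compound at 12.5 µM in 384-well plates, in 40 µl of serum-containing medium at 0.50% gametocytemia and 1.25% hematocrit, for 72 hr at 37°C under low oxygen. After 5 µl of 5 µM MitoTracker Red CMXRos was added for 20 min, 5 µl from each well was moved into 40 µl of 500 nM dye in serum-free medium and imaged across three fields after 30 min. The viability index is the gametocyte particle count divided by the plate mean of the solvent-only wells.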

[1] = gametocyte stage: Stage I viability index
[2] = gametocyte stage: Stage II viability index
[3] = gametocyte stage: Stage III viability index
[4] = gametocyte stage: Stage IV viability index
[5] = gametocyte stage: Stage V viability index

SMILES | viability index [1] | viability index [2] | viability index [3] | viability index [4] | viability index [5]
COc1ccc(C=C2SC(=N)N(c3ccccc3OC)C2=O)cc1 | 0.642 | 0.916 | 0.942 | 0.769 | 0.923
CCCc1c(C)nc2ccc(Br)cc2c1O | 0.777 | 0.706 | 0.893 | 0.965 | 0.753
O=C1c2ccccc2-c2nnc(-c3ccc(Br)cc3)cc21 | 0.844 | 0.875 | 0.783 | 0.873 | 0.87
CCOc1ccccc1CN1CCc2nc3cc(C(C)(C)C)nn3c(O)c2C1 | 0.89 | 0.7 | 0.583 | 0.737 | 0.597
O=C(Nc1ccc(CN2CCOCC2)cc1)c1ccc(-c2cc(Cl)ccc2Cl)o1 | 0.302 | 0.64 | 1.15 | 1.04 | 1.04
COc1ccc2nc(C)cc(Nc3ccc(Cl)cc3)c2c1 | 0.243 | 0.525 | 0.994 | 1.05 | 0.692
CCCc1c(C)nc2ccccc2c1O | 0.634 | 0.705 | 0.844 | 0.72 | 1.02
Nc1nc(Nc2cccc(F)c2)nc2ccccc12 | 0.0673 | 0.534 | 0.725 | 0.82 | 0.844
COc1ccc2nc(C)cc(Nc3cccc(O)c3)c2c1 | 0.105 | 0.564 | 0.896 | 0.991 | 1.1
O=C(Nc1ccsc1C(=O)NC1CCCCC1)c1ccc(F)cc1 | 0.93 | 0.729 | 0.965 | 0.933 | 0.945
Fc1ccc2[nH]c3c(NCCCN4CCOCC4)ncnc3c2c1 | 0.053 | 0.564 | 0.873 | 0.866 | 0.78
Cc1cc(=O)oc2c1ccc1oc(C(=O)c3ccccc3)c(C)c12 | 0.948 | 1 | 0.867 | 0.972 | 1.01
CSC1=NC(=Nc2c(C)cccc2C)C2(CCC(C(C)(C)C)CC2)N1c1ccc(Cl)cc1 (stereo not given) | 0.646 | 0.816 | 0.928 | 0.994 | 0.835
Cc1ccc(Cn2c(N3CCC(C(=O)NCc4cccs4)CC3)nc3ccccc32)cc1 | 0.593 | 0.289 | 0.545 | 0.544 | 0.308
O=C(NNc1cc(N2CCCC2)nc(N2CCCC2)n1)c1ccccc1 | 0 | 0.00749 | 0.275 | 0.516 | 0.377
CCOC(=O)c1c(NC(=O)c2ccccc2)sc2c(O)c(CN(CC)CC)ccc12 | 0.0641 | 0.129 | 0.32 | 0.517 | 0.407
O=C(CCl)NCCOc1ccc(Cl)cc1Cl | 0.732 | 0.629 | 0.813 | 0.769 | 0.675
OC(CNCc1ccccc1)Cn1c2ccccc2c2ccccc21 (stereo not given) | 0.0629 | 0.0658 | 0.172 | 0.342 | 0.26
COc1cc(-c2nc(-c3ccc(Sc4ccccc4)cc3)c(-c3ccccc3)[nH]2)cc(OC)c1O | 0.0507 | 0.0441 | 0.0529 | 0.0222 | 0.0779
O=C1c2ccc3c4c(ccc(c24)C(=O)N1CCCCO)C(=O)N(CCCCO)C3=O | 0.364 | 0.261 | 0.204 | 0.168 | 0.182
O=C(Nc1ccc(-c2nc3cc(NC(=O)c4ccc(Cl)cc4)ccc3[nH]2)cc1)c1ccc(Cl)cc1 | 0.0481 | 0.00583 | 0.0176 | 0.00316 | 0
COc1cccc(C(=O)Nc2ccc(-c3nc4ccccc4[nH]3)cc2)c1 | 0.295 | 0.595 | 0.852 | 1.03 | 0.883
CN(C)c1ccc(C=Cc2nc(=O)c3ccccc3o2)cc1 | 0.611 | 0.713 | 0.82 | 0.921 | 0.835
COCCNC(=O)c1ccc(OC2CCN(Cc3ccc(F)c(F)c3)CC2)c(Cl)c1 | 0.672 | 0.812 | 1.07 | 0.979 | 0.901
CCOC(=O)c1cnc2ccc(OC)cc2c1Nc1ccc(N2CCN(C)CC2)cc1 | 0.0953 | 0.479 | 0.931 | 0.842 | 0.779
Oc1c(C(Nc2ccccn2)c2cccc(Oc3ccccc3)c2)ccc2cccnc12 (stereo not given) | 1.06 | 0.975 | 1.04 | 0.994 | 0.675
COc1ccc(CCNC(=O)c2cc(S(=O)(=O)N3CC(C)CC(C)C3)ccc2Sc2ccc(F)cc2)cc1OC (stereo not given) | 0.104 | 0.445 | 0.844 | 0.769 | 0.987

SMILES | viability index [1] | viability index [2] | viability index [3] | viability index [4] | viability index [5]
CCN(CC)CCNc1ncnc2c1[nH]c1ccc(Cl)cc12 | 0.0354 | 0.373 | 0.818 | 0.763 | 0.451
O=C(Nc1ccccc1O)c1ccc(-c2ccc(Cl)cc2Cl)o1 | 0.0166 | 0.0976 | 0.6 | 0.653 | 0.736
O=C(Nc1cccc(C(F)(F)F)c1)c1cc(Cl)ccc1O | 0.00552 | 0.00676 | 0.0184 | 0.0669 | 0.11
FC(F)(F)c1cccc(Nc2nc(-c3ccccc3)nc3ncccc23)c1 | 1.17 | 1.08 | 1.33 | 1.09 | 1.15
CCCCN(CCCC)S(=O)(=O)c1ccc(NC(=O)c2ccco2)cc1 | 0.943 | 0.963 | 0.951 | 0.842 | 0.831
CCN1CCN(c2c(C(=O)c3ccccc3)cnc3cc(OC)c(OC)cc23)CC1 | 1.03 | 0.988 | 1.22 | 1 | 0.909
CCN1CCN(Cc2ccc(NC(=O)c3cc4ccc5cccnc5c4[nH]3)cc2)CC1 | 0.834 | 0.845 | 1.09 | 0.997 | 1.02
c1ccc(-c2ccc(-c3nc4ccccc4[nH]3)cc2)cc1 | 0.527 | 0.768 | 0.867 | 0.784 | 0.967
Cc1nc2ccccc2c(O)c1CC=C(Cl)Cl | 0.814 | 0.962 | 0.897 | 0.87 | 1.06
Cc1ccc(Nc2nc(-c3ccccn3)cs2)cc1 | 0.193 | 0.22 | 0.109 | 0.173 | 0.121
COc1ccc(C2=C(c3ccc(OC)cc3)C3(c4ccccc4)C(=O)C2(c2ccccc2)C2C(=O)N(c4ccc(C)cc4)C(=O)C23)cc1 (stereo not given) | 0.682 | 0.679 | 0.949 | 1.02 | 0.967
CCCCOC(=O)c1ccc(Nc2cc(C)nc3ccc(OC)cc23)cc1 | 0.0647 | 0.156 | 0.545 | 0.411 | 0.325
O=C(Nc1ccc(N2CCN(Cc3ccccc3)CC2)cc1)c1cccs1 | 0.941 | 0.866 | 0.795 | 0.875 | 1.15
COc1ccc(N2CCN(C(CNC(=O)C3CCCCC3)c3ccc4c(c3)OCO4)CC2)cc1 (stereo not given) | 0.912 | 0.986 | 1.04 | 0.86 | 0.758
CC1CN(C(=O)c2sc3ccccc3c2Cl)CC(C)O1 (stereo not given) | 0.768 | 0.756 | 0.97 | 0.912 | 0.989
CCCCC(O)(c1ccc(Cl)cc1)C(CN1CCOCC1)c1ccc(Cl)cc1 (stereo not given) | 0.941 | 0.896 | 0.871 | 0.763 | 0.701
COC(=O)c1ccc(Cl)c2c1C1C=CCC1C(c1cccc3ccccc13)N2 (stereo not given) | 0.825 | 0.795 | 1.14 | 0.962 | 0.883
C=C(C)CCC(C)N1CCC(N2CCC(C(=O)NCCc3ccccc3)CC2)CC1 (stereo not given) | 0.538 | 0.665 | 0.948 | 0.845 | 0.758
CCOc1ccc2nc(C)cc(Nc3ccc(Br)cc3)c2c1 | 0.152 | 0.407 | 0.828 | 0.851 | 0.818
O=c1nc(C=Cc2ccc(Br)cc2)oc2ccccc12 | 0.838 | 0.88 | 0.843 | 0.978 | 0.935
CCCN(CCC)CCCNC(=O)c1cc2c(-c3ccc(OC)c(OC)c3)nn(C)c2s1 | 0.302 | 0.754 | 0.996 | 0.954 | 0.868
COc1ccc(C2Sc3ccccc3N=C3C2=C(O)c2ccccc23)cc1 (stereo not given) | 0.64 | 0.882 | 0.967 | 1.08 | 0.956
C[n+]1c2ccccc2nc2ccc(NCCO)cc21 | 0.0398 | 0.302 | 0.595 | 0.824 | 1.03
COc1ccc(C(=O)C(CCC(CNC(C)(C)C)C(=O)c2ccc(OC)cc2)CNC(C)(C)C)cc1 (stereo not given) | 0.811 | 0.698 | 0.548 | 0.418 | 0.117
FC(F)(F)c1cccc(Nc2nc3ccccc3nc2Nc2cccc(C(F)(F)F)c2)c1 | 0.0175 | 0.0233 | 0.0149 | 0.00633 | 0.0649
COc1cccc(C(=O)NC(c2ccc(C)cc2)c2cc(Cl)c3cccnc3c2O)c1 (stereo not given) | 0.116 | 0.0583 | 0.0814 | 0.247 | 0.039

Source: the supplement of paper PMC4723716
